This is one part of a sample in which hits are shown more often than they occur.
Pf Dd2 growth: blocks in vitro growth of P. falciparum Dd2. P. falciparum Dd2 growth, SYBR Green, 72 h. Potency, µM (titrated, usually from 28.9 µM), for the others: at the highest dose activity, negative = inhibition, usual class: inhibitors. 120,000 tested, 4.3% active. AID 1347417; active = well fitted inhibition curve with a large enough effect;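 note: plate controls were DMSO vehicle for no effect and reference drug for full effect; nearly all actives have a fitted effect of over 65% in size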
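Readout: SYBR Green fluorescence, 485 nm excitation, 535 nm emission, after ~16 h lysis at 37C. Before that, Dd2-infected red cells (2.5% hematocrit) grew 72 h with compound, 29 uM top final concentration.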
* hit, by the source's call; i = inactive; [ ] = dose if it differs, or a comment. Potency is the fitted concentration of half-maximal effect.

SMILES	Pf Dd2 growth
O=C(Cc1cccnc1)N1CCC(Oc2ccccc2-c2nc(C3CC3)no2)C1 (stereo unspecified)	-4%
O=C(C1CCCC1)N1CC2(CCCCN2CC2CC2)Cc2ccccc21 (stereo unspecified)	-17%
O=C1CCCCCN1C1CCN(Cc2ccccc2)CC1	-21%[44.1 µM]
COc1cccc(-c2noc(N3CCCC3)n2)c1OC	-5%
Cc1ccc(C)c(N2CCN(C(=O)Cn3c(C)c4cnn(-c5ccccc5)c(=O)c4c3C)CC2)c1	i
CSc1ccc(NC(=O)C2CCN(C(=O)c3ncn4c3COC(c3ccc(F)cc3)C4)CC2)cc1 (stereo unspecified)	i
CCN(Cc1cccc2cnccc12)CC1CCCN(CCc2cccc(F)c2)C1 (stereo unspecified)	2.2µM*
COc1cccc(CN2C(=O)C3(SCC(=O)N3c3ccc(C)c(Cl)c3)c3ccccc32)c1 (stereo unspecified)	i
O=C(c1ccccc1)N1CCC2(CN[S+](=O)([O-])c3cccnc3O2)C1 (stereo unspecified)	48%
COc1ccc(-c2noc(CN3CCN(c4ccccc4OC)CC3)n2)cc1OC	11%
COc1ncccc1-c1cc(-c2ccc(=O)[nH]c2)c2cncn2c1	i
Brc1ccc(-c2ccnc3nc(-c4cccs4)nn23)cc1	-17%
O=c1ccc(-c2cc(-c3cccc4cn[nH]c34)cn3cncc23)c[nH]1	i
Cc1ncc2c(c1CNC(=O)Cc1ccsc1)CCN(C(=O)Cc1ccc(F)c(F)c1)C2	-19%
CCC(C)(C)C1CCc2c(sc(NC(=O)C3c4ccccc4Oc4ccccc43)c2C(N)=O)C1 (stereo unspecified)	-19%
COc1ccc(N2Cc3c(NCCc4ccc(Cl)cc4)ncnc3N(C)CC2=O)cc1	i
COc1ccc(OC)c(NC(=O)CN2CC3CC(C2)[C@H]2CCCC(=O)N2C3)c1 (stereo partly specified)	-11%
COCc1nc(C2CCCN(C(=O)c3cccc(C)c3)C2)no1 (stereo unspecified)	59%
COc1ccc(CN2CCCC3(C2)NC(=O)c2ccccc2O3)cc1 (stereo unspecified)	i
Cc1nc2ccc(C(=O)N3C[C@@H]4CCN(C)C[C@]4(C(=O)O)C3)cc2s1	20%
CC(C)(O)CCc1cccc(C(=O)N2CCN(CC3CCCC3)CC2)c1	-13%
Cc1cccc(-c2nc(Cn3c(=O)cc(-c4ccccc4)c4c(C)nn(C)c43)c(C)o2)c1	-12%
Cc1ccccc1CNC(=O)c1ccc(-n2c(C)cc3c2CCCC3)cc1	10µM*
Cc1cc(F)ccc1OC1CN(Cc2cccnc2)C1	6.3µM*
CCOC(=O)c1sc(NC(=O)c2nc(SC)ncc2Cl)c(C(=O)OCC)c1C	140%
SMILES	Pf Dd2 growth
O=C(CCCc1ccccc1)N1CCCC1c1noc(COc2ccc(F)cc2)n1 (stereo unspecified)	-28%
CSc1cccc(NC(=O)Cn2c(Nc3cc(C)cc(C)c3)nc(C)cc2=O)c1	-10%
Cc1c(Cl)cccc1Nc1nn2c(=O)c3ccc(C(=O)NCCC4=CCCCC4)cc3nc2s1	4µM*
Cc1cccc(N(C)c2nc3ccccc3c3nnc(C)n23)c1	0.45µM*
O=C(CN1C(=O)NC2(CCS(=O)(=O)CC2)C1=O)Nc1ccc(Cl)cc1F	9%
CCN(C(=O)c1nn(-c2ccc(OC)c(Cl)c2)c(=O)c2c1c1ccccc1n2C)c1cc(OC)ccc1OC	7.9µM*
CC(C)NC(=O)N1CCCC1c1nc(CCOCC2CC2)no1 (stereo unspecified)	-11%
O=C(CC1CCCC1)N1CCC(c2nc(CCOc3ccc(F)cc3)no2)C1 (stereo unspecified)	i
CC(C)Cc1cc(C(=O)N[C@H]2CN(C(=O)N(C)C)C[C@@H]2C2CC2)nc(N)n1	9%
Cc1ccccc1-n1nc(-c2c(C)nc3scc(CC(=O)NC(C)C)n3c2=O)cc1C	-9%
COC[C@@H]1CN(S(=O)(=O)c2ccccc2F)C[C@H]1c1ccncc1	-19%
Cc1noc(C)c1S(=O)(=O)N1CCCCC(NC(=O)c2c[nH]c(=O)cn2)C1 (stereo unspecified)	-6%
CCOc1ccccc1CN1CCC2(CCN(C(=O)C3CC3)CC2)Oc2ccccc21	-30%
CCOCCn1c(=O)[nH]c2cc(C(=O)NCc3cc(=O)[nH]c(C)n3)ccc21	-10%
Cc1ccc(C2NC(=O)N(CC(=O)Nc3ccc(Br)c(C)c3)C3=C2C(=O)OC3)cc1 (stereo unspecified)	i
Cc1ccc(-c2nnc(Nc3cccc(O)c3)c3ccccc23)cc1S(=O)(=O)N1CCOCC1	i
COc1ccc(C2Nc3ccccc3-c3cc(C)nn32)cc1OC (stereo unspecified)	8%
O=C1CSC2(C(=O)N(Cc3ccccc3F)c3ccccc32)N1c1cccc(C(F)(F)F)c1 (stereo unspecified)	7.1µM*
COc1ccc(S(=O)(=O)NC(C)(C)CO)cc1-c1nnc2c3ccccc3c(C)nn12	i
CCO[C@H]1CN(C(=O)CCSCc2ccc(F)cc2)C[C@@H]1O	-8%
COc1ccc(CN(C)CC2CCN(CCc3ccc(F)cc3)CC2)cc1Cn1cccn1	10µM*
COc1ccccc1-c1cn2c(n1)CO[C@@H](CNCc1ccc(F)cc1)C2	i
Cc1ccccc1C(=O)N1C[C@@H](COCC2CC2)[C@H](c2ccncc2)C1	-23%
Cc1ccc2nc(-c3ccc(C)o3)c(Nc3ccc4c(c3)OCCO4)n2c1	-21%
CCOC(=O)CCc1c(C)nc2c(c(C)nn2-c2ccc(C)cc2)c1C	15%
SMILES	Pf Dd2 growth
COc1ccc(CN2C=C(C(=O)OCc3noc(-c4ccc(C)cc4)n3)C(C)=NS2(=O)=O)cc1	11µM*
Cc1nonc1OCCNC(=O)c1ccc2nc(Cc3ccccc3F)oc2c1	-11%
COCC1CN(C2CCC2)CC12CCN(C(=O)c1cn(C)cn1)CC2 (stereo unspecified)	14%
CN(C)C(=O)[C@@H]1CN(Cc2cccnc2)C[C@H]1CO	15%
COc1cc(CNC(=O)c2nc(C(O)c3ccccn3)oc2C)cc(OC)c1 (stereo unspecified)	-3%[44.1 µM]
Cc1cccc(Cn2cc(S(=O)(=O)c3cccc(C)c3)c(=O)c3cc(F)c(N4CCOCC4)cc32)c1	0%
COCC1CN(C)CC12CCN(Cc1cc(Br)ccc1F)CC2 (stereo unspecified)	3.5µM*
OC1(c2csc(CN3CCN(c4ccccn4)CC3)n2)CCN(Cc2ccc(F)cc2)CC1	5µM*
C#CCN(C)C[C@H]1CN2CC[C@H]1C[C@@H]2CNS(=O)(=O)c1ccccc1	i
O=C1c2c(nc(COc3ccccc3)n2Cc2ccccc2)NCCN1CCOc1ccccc1	i
COc1cccc(CC(=O)N2CCCn3nc(C)c(-c4ccccc4Oc4ccccc4)c32)c1	13µM*
COc1cccc(-c2cc(C(=O)Nc3cc(OC)c(OC)c(OC)c3)on2)c1	-13%[0.594 µM]
COCc1nc(C2CCCN(C(=O)NCC(C)C)C2)no1 (stereo unspecified)	-9%
O=C(c1ccncc1)N1CC[C@](O)(c2ccccc2)[C@H](N2CCCC2)C1	26%[5.79 µM]
COc1ccc(-c2nc(C3CC(=O)N(c4ccc(F)c(Cl)c4)C3)no2)c(OC)c1 (stereo unspecified)	46%

From PubChem
